# Measurements: PubChem BioAssay AID1835 (Johns Hopkins Ion Channel Center, 2009)
# Hit rate of the full screen: of about 2,400 compounds, about 750 (31%) were called active. The list shows a part of the results. Unmarked numbers belong to inactive results.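 How the source made its calls: active means median signal gain over dofetilide-blocked control wells reaching their mean plus 3 SD, so readout 1 at least 0; inactive means the rest.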
# Molecular target: Voltage-gated inwardly rectifying potassium channel KCNH2 (Homo sapiens) (UniProt Q12809)
# Experiment: hERG protection against dofetilide inhibition, confirmation, cell-based, thallium flux, duplicate retest, dofetilide IC70 (AID 1835)
# Conditions: hERG cell line, FluxOR thallium flux, dofetilide-blocked; at 10 µM; active compounds read high
# Sequence of Voltage-gated inwardly rectifying potassium channel KCNH2 (Homo sapiens) (Q12809 whole entry, looked up): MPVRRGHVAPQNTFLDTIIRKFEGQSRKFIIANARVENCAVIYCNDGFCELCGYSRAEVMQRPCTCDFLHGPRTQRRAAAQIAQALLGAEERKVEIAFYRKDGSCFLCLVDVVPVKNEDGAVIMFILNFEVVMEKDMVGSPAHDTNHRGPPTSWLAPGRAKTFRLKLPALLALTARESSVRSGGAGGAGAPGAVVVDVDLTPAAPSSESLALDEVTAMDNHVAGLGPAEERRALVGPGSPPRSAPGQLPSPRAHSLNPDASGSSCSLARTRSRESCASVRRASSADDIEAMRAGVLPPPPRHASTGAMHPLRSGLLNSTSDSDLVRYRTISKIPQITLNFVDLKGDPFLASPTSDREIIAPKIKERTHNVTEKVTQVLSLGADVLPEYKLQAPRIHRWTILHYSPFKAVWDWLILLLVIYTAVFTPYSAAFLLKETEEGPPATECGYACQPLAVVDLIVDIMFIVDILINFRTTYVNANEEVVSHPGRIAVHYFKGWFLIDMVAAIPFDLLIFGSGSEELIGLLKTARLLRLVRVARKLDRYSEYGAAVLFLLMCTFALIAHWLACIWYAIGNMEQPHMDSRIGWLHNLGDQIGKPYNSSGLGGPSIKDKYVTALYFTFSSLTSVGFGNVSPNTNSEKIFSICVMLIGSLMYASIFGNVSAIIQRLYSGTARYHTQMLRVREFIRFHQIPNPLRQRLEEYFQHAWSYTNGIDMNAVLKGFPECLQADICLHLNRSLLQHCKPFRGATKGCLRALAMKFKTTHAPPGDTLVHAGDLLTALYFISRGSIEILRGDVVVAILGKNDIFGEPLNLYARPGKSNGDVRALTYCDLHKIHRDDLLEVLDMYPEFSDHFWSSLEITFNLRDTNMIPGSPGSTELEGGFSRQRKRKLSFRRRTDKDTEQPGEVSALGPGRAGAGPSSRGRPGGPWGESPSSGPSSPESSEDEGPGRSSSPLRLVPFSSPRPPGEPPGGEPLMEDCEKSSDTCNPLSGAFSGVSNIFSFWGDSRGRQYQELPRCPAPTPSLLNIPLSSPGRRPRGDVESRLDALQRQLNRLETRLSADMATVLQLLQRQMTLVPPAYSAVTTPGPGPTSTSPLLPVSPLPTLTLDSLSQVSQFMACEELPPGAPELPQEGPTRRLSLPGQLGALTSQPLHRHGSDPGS
row,SMILES,"activity increase over dofetilide control, less the hit threshold"
1,O=[N+]([O-])c1cccc(/C=C/c2nc(C=Nc3ccccc3)c(O)o2)c1,-13%
2,CC(C)CN(C(=O)COC(=O)CNC(=O)c1ccccc1F)c1c(N)n(Cc2ccccc2)c(=O)[nH]c1=O,-11%
3,CCCOc1ccc(C2NC(=S)NC(c3ccccc3)=C2C(=O)Nc2ccc(C)cc2)cc1OC (stereo unspecified),-5%
4,Cc1nn(-c2ccc(Cl)cc2)c2sc(C(=O)c3c(N)n(C)c(=O)n(C)c3=O)cc12,67% (active)
5,Cc1ccc(C)c(NC(=S)NC(=O)c2cncc(Br)c2)c1,6% (active)
6,Cn1cc([N+](=O)[O-])c(C(=O)NCc2cc3cc(Cl)ccc3[nH]2)n1,-12%
7,COC(=O)c1ccccc1NC(=O)C1CCCN(S(C)(=O)=O)C1 (stereo unspecified),-17%
8,CSc1nc2c(c(=O)[nH]1)C(c1ccc(Br)cc1)CC(=O)N2 (stereo unspecified),25% (active)
9,O=C(COC(=O)C1C2CC3OC(=O)C1C3C2)Nc1ccc(Cl)cc1 (stereo unspecified),-17%
10,C/C(=C\C(=O)c1ccncc1)Nc1ccccc1O,-7%
11,O=c1ccn(CCCBr)c(=O)[nH]1,-8%
12,CN1CCN(S(=O)(=O)c2cccc(S(=O)(=O)c3ccc(Cl)cc3)c2)CC1,-10%
13,O=c1c(C(c2ccc(O)cc2)c2c(O)nc3n(c2=O)CCS3)c(O)nc2n1CCS2,3% (active)
14,Cc1ccc(NC(=S)NC(=O)c2cncc(Br)c2)cc1Cl,-13%
15,COc1ccc(NC(=O)c2ccc(NC3=NC4CS(=O)(=O)CC4S3)cc2)cc1 (stereo unspecified),-17%
16,C=CCNC(=S)Nc1sc2c(c1C(=O)OCC)CC(C(C)C)OC2 (stereo unspecified),-4%
17,Cc1cc(C)cc(OCc2nnc(SCC(=O)Nc3ccccc3)o2)c1,-19%
18,O=C(Nc1ccccc1C(=O)O)c1cccc(NC(=O)c2ccco2)c1,-3%
19,C/C(=N\N1CCN(C2c3ccccc3-c3ccccc32)CC1)c1ccncc1,-18%
20,O=C(NC(=S)Nc1nc(-c2ccccc2)cs1)c1ccco1,1% (active)
21,CCC1(c2ccccc2)NC(=S)N(c2ccc(C)cc2)N1 (stereo unspecified),113% (active)
22,COc1ccc(OC)c(S(=O)(=O)Nc2ccc(O)c3ccccc23)c1,-4%
23,CC1CCc2c(sc(NS(=O)(=O)c3ccccc3)c2C(=O)OC(C)C)C1 (stereo unspecified),7% (active)
24,CC(C)(C)Cc1nnc(NC(=O)c2ccco2)s1,-13%
25,O=C(NC(=S)Nc1ccc(N2CCCCC2)cc1)c1ccco1,45% (active)
26,O=C(Cn1nnc(-c2cccc(C(F)(F)F)c2)n1)N1CCCCCC1,-8%

row,SMILES,"activity increase over dofetilide control, less the hit threshold"
1,Cc1ccc(-c2nc(CSCC(=O)N3CCOCC3)c(C)o2)cc1,-9%
2,COc1ccc(CN(Cc2cccnc2)C(=S)NCCc2ccccc2)cc1OC,-11%
3,O=C(COc1ccc(Br)cc1Cl)NC(=S)N1CCc2ccccc21,-4%
4,COc1ccc(C2CC(c3ccc(Cl)cc3Cl)Nc3nc(N)nn32)cc1OC (stereo unspecified),-10%
5,Cc1ccc(C(C)C)c(OCc2n[nH]c(=S)o2)c1,-4%
6,CCCNc1c(NS(=O)(=O)c2cccc(C#N)c2)c(=O)oc2ccccc12,-6%
7,N#Cc1c(NC(=O)c2cc(-n3cnnc3)ccc2Cl)sc2c1CCCC2,5% (active)
8,Cc1ccc(-n2c(C)cc(C(=O)CN3CCOCC3)c2C)cc1,-6%
9,O=c1[nH]c(SCc2cccc(Cl)c2)nc2ccccc12,-14%
10,CCOC(=O)C1CCCN(C(=O)CN2C(=O)c3ccccc3C2=O)C1 (stereo unspecified),-20%
11,O=C(NC(=S)Nc1cccc(Cl)c1N1CCCCC1)c1cccs1,-10%
12,S=c1nc(-c2ccccc2)[nH]c2ccc(Br)cc12,95% (active)
13,Cc1ccc(Cl)cc1NC(=S)N/N=C/c1cccc2ccccc12,-11%
14,O=C(CN1CCCCCC1)Nc1ccc(Oc2ccccc2)cc1,-10%
15,S=C(NCc1ccco1)N1CCN(c2nc(-c3ccccc3)cs2)CC1,-13%
16,COc1cc(Cl)cc(C(c2c(C(=O)O)[nH]c3ccccc23)c2c(C(=O)O)[nH]c3ccccc23)c1O,-20%
17,O=C(NC(=S)Nc1nc(-c2ccccc2)cs1)c1cncc(Br)c1,1% (active)
18,CCc1noc(C)c1C(=O)N1CCCC(N2CCN(c3ccccc3F)CC2)C1 (stereo unspecified),-1%
19,O=c1c(O)c(-c2cccs2)oc2ccc(Cl)cc12,92% (active)
20,CCC1(c2ccc(Cl)cc2)NC(=S)N(c2ccc(C)c(C)c2)N1 (stereo unspecified),100% (active)
21,N#CCCn1cc(/C=N/NC(=O)c2ccncc2)c(-c2ccc(F)cc2)n1,-2%
22,O=C1N2CCSC2=NC1(NS(=O)(=O)c1ccccc1)C(F)(F)F (stereo unspecified),5% (active)
23,O=C(Cn1nc(-c2ccccc2)c2ccccc2c1=O)Nc1ccc(O)cc1,24% (active)
24,O=C(c1c(O)c2ccccc2oc1=O)C1CCCCC1,-4%
25,CC(C)(C)c1ccc(C(=O)NC(=S)Nc2nc3c(s2)CCCC3)cc1,13% (active)
26,Cc1cccc(-n2c(=S)[nH]c3sc4c(c3c2=O)CCc2ccccc2-4)c1,-6%

row,SMILES,"activity increase over dofetilide control, less the hit threshold"
1,O=C(Nc1ccccc1)OCCCCCOC(=O)Nc1ccccc1,-11%
2,COc1cccc(/C=N/NC(=O)CSc2ccccc2C)c1O,-5%
3,Cc1ccc(N2C(=O)c3ccccc3C2(O)c2ncc[nH]2)cc1 (stereo unspecified),-18%
4,Cc1ccccc1CC(=O)NC1CCN(Cc2ccccc2)CC1,-1%
5,CCc1ccccc1N(CC(=O)NC(C)c1ccccc1)S(C)(=O)=O (stereo unspecified),-15%
6,C=C(C)CNC(=S)Nc1nc2c(cc1C(=O)OCC)CCCC2,-4%
7,Cc1ccc(Nc2nc(C)cs2)cc1,-16%
8,C=CCN(CC=C)C(=S)NC(=O)Cc1cccc2ccccc12,17% (active)
9,COc1ccc(-c2cc(C(=O)Nc3ccccc3SC)no2)cc1,-2%
10,CC(C)(C)c1ccc(Cn2nc(CC(=O)O)c3ccccc3c2=O)cc1,-9%
11,COc1ccc(-c2csc(NC(=S)NC(=O)c3cccs3)n2)cc1OC,-1%
12,CCOC(=O)c1c(SCC(=O)Nc2nc(C)cs2)nc(=O)[nH]c1C,-16%
13,N#Cc1c2n(c3c(=O)n(Cc4ccc(Cl)cc4)cnc13)CCCC2,-14%
14,Cc1cccc(NC(=S)NC(=O)c2ccc(Br)o2)c1C,6% (active)
15,O=C(COc1ccccc1Cl)NC(=S)Nc1ccccc1N1CCCC1,15% (active)
16,Cc1sc2nc(C(C)C)nc(SCC(=O)NCc3ccco3)c2c1C,16% (active)
17,COc1cccc(CN=c2c([N+](=O)[O-])nn(-c3ccccc3C)n2O)c1,-15%
18,O=C(NC(=S)NNC(=O)c1cccs1)c1ccc(Br)o1,-23%
19,CCn1c(O)c(N=NC2=NC(=O)CS2)c2ccccc21,3% (active)
20,CSC(=S)N/N=C/c1ccccc1,34% (active)
21,Oc1c(Cl)cc(Cl)cc1/C=N/c1nccs1,-11%
22,O=C(O)C1C2CCC(O2)C1C(=O)Nc1ccc(F)c(Cl)c1 (stereo unspecified),-7%
23,CCOc1ccc(NC(=O)c2ccc(NC(=O)CSc3nc4ccccc4c(=O)[nH]3)cc2)cc1,-17%
24,Fc1cccc(C2NN=C(c3ccccc3)S2)c1 (stereo unspecified),-12%
25,O=[N+]([O-])c1cc(F)c2cccnc2c1O,-6%
26,Nc1nc2c(s1)CCCCCCCCCC2,-11%

row,SMILES,"activity increase over dofetilide control, less the hit threshold"
1,COc1cc(S(=O)(=O)Nc2c(C)cc(C)cc2C)ccc1Cl,-10%
2,CN(C(=O)CCc1ccccc1)c1nnc(-c2ccncc2)s1,-24%
3,CCc1c(C)sc(NC(=O)CN2CCN(C(=O)c3ccco3)CC2)c1C(=O)OC,1% (active)
4,CCOC(=S)NC(=O)c1sc2ccccc2c1Cl,40% (active)
5,CCN1C(=O)/C(=C\c2ccc(-c3cccc(C(=O)OC)c3)o2)SC1=Nc1ccc(C(=O)O)cc1,-3%
6,COc1cccc(C(=O)NNC(=O)C(=O)Nc2cccc3ccccc23)c1,52% (active)
7,O=C1c2ccccc2C(=O)N1Cc1nc2ccccc2c(=O)n1CCCn1ccnc1,-25%
8,O=C1C2C3C=CC(C4CC34)C2C(=O)N1/N=C/c1ccc(-c2ccc(F)cc2[N+](=O)[O-])o1 (stereo unspecified),-1%
9,O=C(NCCCN1CCCC1=O)c1ccc(OC(F)(F)F)cc1,-18%
10,CCOC(=O)c1c(/N=C/C2=C(O)CCCC2=O)sc2c1CCCC2,-14%
11,COc1ccc(S(=O)(=O)Nc2ccc(Cl)cn2)c(C)c1C,-9%
12,CC(NC(=O)CCCn1cc([N+](=O)[O-])cn1)c1ccccc1 (stereo unspecified),-14%
13,CC(=O)NCCc1nc2cc(NC(=O)c3ccc(Cl)cc3)ccc2n1C,-9%
14,COCCNC(=O)C1CCN(S(=O)(=O)N2CCC3(CC2)OCCO3)CC1,-21%
15,C/C(=N\NC(=O)c1ccc(NS(=O)(=O)c2cccs2)cc1)c1ccc2c(c1)OCO2,-17%
16,O=C(CSc1nnc(SCc2ccccc2)s1)N/N=C/c1ccc(Cl)cc1Cl,-6%
17,CCOc1ccccc1NC(=O)C(=O)CC(=O)c1ccc(OC)cc1,16% (active)
18,Cc1cc([N+](=O)[O-])nn1CC(=O)Nc1ccc(Cl)cn1,-12%
19,CCSc1nnc(NC(=O)CC(C)C)s1,3% (active)
20,Cc1ccc(CC23CN4CCN(CC(C4)C2O)C3)c(C)c1 (stereo unspecified),-14%
21,O=C(COc1ccc([N+](=O)[O-])cc1)Nc1cccnc1,-25%
22,S=c1nc[nH]c2c1sc1nc(-c3ccccc3)c3c(c12)CCCC3,80% (active)
23,CC1=NN(C(=O)c2ccc(Cl)cc2)C(O)(c2ccccc2)C1 (stereo unspecified),-11%
